Our source for the composite z-score values is PubChem BioAssay.

The test in a line: probe aLefty2 binding to arrayed compounds – biochemical, biotinylated probe, 635/667 nm fluorescence, primary screen (AID 1094).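 Further: score merges spot fluorescence near 667 nm with spot signal-to-noise ratio.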 The following applies: small-molecule microarray, higher = more signal.
As to `N#Cc1ccc(NN2C(C(O)c3ccc(Br)cc3)C=CC3C(=O)N(c4ccccc4)C(=O)C32)cc1` (configuration not stated), the composite z-score turned out to be 0.145.
For the compound `CC1CC/C=C\[C@H]2OC34C=CCN(c5ccc(Cl)cc5)C(=O)[C@H]3N(C(C)CO)C(=O)[C@]4(C)C2C(=O)O1` (some centres not stated), the composite z-score is -0.0099.
Under `CO[C@H]1O[C@H](CO)[C@@H](OC(=O)Nc2ccc(Br)cc2)[C@@H]2OC(=O)[C@@H](Cc3ccccc3)C/C=C/C[C@H](Cc3ccccc3)C(=O)O[C@@H]12` stands 0.0378; under `CCOC(=O)C[C@H]1[C@H](OC(=O)c2cc3ccccc3oc2=O)[C@@H](NC(=O)c2ccccc2)c2cc(OCCCO)ccc2N1C(=O)c1ccccc1`, -0.0422.
For `O=C1OCCC=C[C@H]2OC34C=CCN(c5ccc6ccccc6c5)C(=O)[C@H]3N(CCCO)C(=O)[C@@H]4C12` (some centres not stated), the composite z-score was -0.222.
As to `O=C1C2C=CC(C(O)C3CC=CCC3)N(Nc3ccccc3)C2C(=O)N1c1ccccc1` (configuration not stated), the composite z-score was 0.401.
Take `Cc1ccc(S[C@]2(C(=O)NC(C)C)CC(=O)N(Cc3cc(C(F)(F)F)cc(C(F)(F)F)c3)[C@@H]2c2ccc(CO)cc2)cc1`: the composite z-score is -0.117.
For `CCOC(=O)C[C@H]1[C@H](OC(=O)c2ccccc2-c2ccccc2)[C@@H](NC(=O)c2ccc3ccccc3n2)c2cc(OCCCO)ccc2N1C(=O)Cc1ccc(OC)cc1`, the composite z-score was -0.111.
Take `CC(C)c1ccc(NN2C(C(O)c3ccc(C#N)cc3)C=CC3C(=O)N(c4ccccc4)C(=O)C32)cc1` (configuration not stated): the composite z-score turned out to be 0.286.
Then `CCC#CCN(Cc1ccccc1Br)[C@H](/C=C/C1CC1)[C@@H](O)Cc1ccccc1`, with 0.208; and `C=C[C@@H](OC)[C@H](OC(=O)Nc1ccc(OC)cc1)c1ccc(O)c(F)c1`, with -0.183.
Then `C=CCC(OC(C)=O)[C@@H]1[C@@H](N(Cc2ccc(-c3cccc(C(F)(F)F)c3)o2)C(=O)c2ccc(-c3ccccc3)cc2)c2cc(OCCCO)ccc2N1C(=O)Cc1ccc2ccccc2c1` (some centres not stated), with -0.0928; and `CCOC(=O)C1=C[C@@H](c2ccccc2)N(S(=O)(=O)c2ccc(C)cc2)[C@H]1c1ccc(OC)cc1`, with 0.338; and `CS(=O)(=O)CCOC(=O)C1=CC(CCCO)=CC(c2ccc(CN3CCCC3)cc2)N(Cc2sc3ccccc3c2Cl)C=C1C(=O)OCCS(C)(=O)=O` (configuration not stated), with 0.27.
For `CCOC(=O)C[C@H]1[C@H](OC(=O)Cc2ccc3c(c2)OCO3)[C@@H](NC(=O)c2ccc3ccccc3n2)c2cc(OCCCO)ccc2N1C(=O)c1ccc2ccccc2n1`, the composite z-score was -0.0708.
With `C=CCC(OC(C)=O)[C@@H]1[C@@H](N(Cc2ccc(-c3ccccc3)cc2)C(=O)c2ccc(-c3ccccc3)cc2)c2cc(OCCCO)ccc2N1C(=O)c1ccc2ccccc2c1` (some centres not stated), the composite z-score came to 0.0008.
In turn, `Cc1ccc(NN2C(C(O)c3c(F)cccc3Cl)C=CC3C(=O)N(C4CCCCC4)C(=O)C32)cc1` (configuration not stated) returned a composite z-score of 0.184.
`CN(C)C(=O)[C@]1(Cc2ccccc2CN=[N+]=[N-])N=C(c2ccc(OCCCO)cc2)O[C@@H]1c1ccccc1` registered a composite z-score of -0.0352.
Then `Cc1ccc(S[C@]2(C(=O)O)CC(=O)N(C3CCCCC3)[C@@H]2c2ccc(CO)cc2I)cc1`, with 0.274; and `CCOC(=O)C[C@H]1[C@H](OC(=O)c2cc3ccccc3oc2=O)[C@@H](NC(=O)CC(C)C)c2cc(OCCCO)ccc2N1C(=O)c1ccc2ccccc2n1`, with -0.0916; and `CCOC(=O)C[C@H]1[C@H](OC(=O)c2ccc(-c3ccccc3)cc2)[C@@H](NC(=O)CC(C)C)c2cc(OCCCO)ccc2N1C(=O)c1ccc2ccccc2n1`, with -0.145.
`CCOC(=O)C[C@H]1[C@H](OC(=O)c2ccc(C(=O)c3ccccc3)cc2)[C@@H](NC(=O)c2ccc3ccccc3n2)c2cc(OCCCO)ccc2N1C(=O)Cc1ccc(OC)cc1` returned a composite z-score of -0.157.
Then `COc1ccc([Si](C)(C)[C@@H]2[C@@H](CC(=O)N(CCO)Cc3ccccc3)O[C@]3(C(=O)N(Cc4cccc(N5CCCCC5=O)c4)c4ccccc43)[C@H]2C)cc1`, with 0.232; and `COC(=O)[C@]1(CCS(=O)(=O)c2ccccc2)N=C(c2ccc(OCCCO)cc2)O[C@@H]1c1ccccc1N=[N+]=[N-]`, with 0.346.
Then `COC(=O)[C@@]1(Cc2ccccc2)[C@H]2c3cc(C(=O)N4CCCC4)n(CCc4ccccn4)c3C[C@H]2CN1C(=O)c1ccccc1`, with 0.754; and `CCCN1C(=O)[C@@]2(Cc3ccccc31)N=C(c1ccc(OCCCO)cc1)O[C@H]2c1ccccc1`, with 0.235.
`COC(=O)[C@@]1(Cc2ccc(F)cc2)[C@H]2c3cc(C(=O)N(C)C)n(Cc4ccc(OC(F)(F)F)cc4)c3C[C@H]2CN1C(=O)c1ccccc1` came in with a composite z-score of -0.0623.
